Data published in PubChem BioAssay (Tox21).
Records with an inconclusive call do not appear. Calls of active or inactive are those of the source. Calls come from the whole dose curve; as a rule, active = well fitted activation curve with a large enough effect in the repeat runs; inconclusive = weak or mixed curves; inactive = flat fitted curve, though single readings scatter.

experiment: Caspase-3/7 induction in HepG2 cells by small molecules, qHTS assay (AID 1346978); conditions: HepG2 caspase-3/7 activation, Caspase-Glo luminescence, 17 h; series mostly up to 92.4 µM; note: nearly all actives have a fitted effect of over 15% in size
From the text: National Center for Advancing Translational Sciences [NCATS] NIH Chemical Genomics Center [NCGC] U.S. Environmental Protection Agency [EPA] National Institutes of Environmental Health Sciences [NIEHS] National Toxicology Program [NTP] Assay overview: Apoptosis is a process of programmed cell death and plays a central role in the development of multicellular organisms. It is a highly regulated process and induces cell death by activating caspases, which are the members of cysteine aspartic acid-specific protease (caspase) family. Caspases involved in apoptosis are classified by their mechanism of action as initiator caspases (caspase-2, -8, -9 and -10) and executioner caspases (caspase-3, -6, and -7). Inhibition of apoptosis results in number of cancers, autoimmune diseases, inflammatory diseases and viral infection. To identify small molecule compounds that induce apoptosis, a homogeneous, luminescent Caspase-Glo 3/7 assay was used. Wild type HepG2 cells were used to screen Tox21 libraries for identifying caspase-3/7 activity inducers.
Assay Protocol Summary: HepG2 cells were dispensed at 2,000 per well in 5uL of culture medium into white solid bottom 1536-well plates (Corning Life Sciences, Corning, NY) using a Multidrop Combi (Thermo Scientific, Waltham, MA) dispenser. The assay plates were incubated at 37 C and 5% CO2 for 5hr, and then 23nL of compounds dissolved in DMSO and positive control were transferred using a Pintool station (Wako, San Diego, CA). The assay plates were incubated at 37C and 5% CO2 for 17hr. For caspase-3/7 activity read, 4uL of Caspase-Glo 3/7 reagent (Promega Corporation, Madison, WI) was added to each well of the assay plates using Flying Reagent Dispenser (FRD, Aurora Discovery, San Diego, CA) and incubated the assay plates at room temperature for 30min. The luminescence signal was quantified using a ViewLux plate reader (Perkin Elmer, Shelton, CT).

Structure (SMILES) | outcome
O=C1NC2NC(=O)NC2N1 (stereo not given) | inactive
NC(=O)C1(N2CCCCC2)CCN(CCCC(=O)c2ccc(F)cc2)CC1 | inactive
NS(=O)(=O)c1ccccc1OC(F)(F)F | inactive
CCOC(=O)CCc1ccccc1 | inactive
C=CCOCC(O)CCl (stereo not given) | inactive
CC(=O)N(CC(O)CO)c1c(I)c(C(=O)NCC(O)CO)c(I)c(C(=O)NCC(O)CO)c1I (stereo not given) | inactive
Cc1ccc2c(c1)c1c3n2CCNC3CCC1 (stereo not given) | inactive
Cc1ccccc1OCC1CO1 (stereo not given) | inactive
CN[C@@H]1[C@@H](O)[C@@H](O[C@@H]2[C@H](O)[C@H](O[C@H]3OC(CN)=CC[C@H]3N)[C@@H](N)C[C@H]2N)OCC1(C)O (stereo not given in full) | inactive
CC(=O)/C=C/c1ccco1 | inactive
CCCC(C)CC (stereo not given) | inactive
O=C(O)CCNC(=O)c1ccccc1 | inactive
C[Si]1(C)N[Si](C)(C)N[Si](C)(C)N1 | inactive
N#CCCOCCOCCC#N | inactive
CC(C)CCO | inactive
COc1cc([N+](=O)[O-])ccc1N | inactive
CC(C)C(=O)Nc1cccc(C(F)(F)F)c1 | inactive
CCCCC/C=C/CC(=O)OC | inactive
CO[Si](CCCS)(OC)OC | inactive
CC(=O)OC[C@H]1O[C@@H](OC(C)=O)[C@H](OC(C)=O)[C@@H]1OC(C)=O | inactive

Structure (SMILES) | outcome
CC1=CC[C@H](CC=O)C1(C)C | inactive
CN(C1CCCCC1)S(=O)(=O)c1ccccc1N | inactive
CCN(CCO)c1cccc(C)c1 | inactive
Nc1ccnc(=O)[nH]1 | inactive
O=C(O)c1ccccc1C(=O)OCc1ccccc1 | inactive
CCCCCCCCCCCCOC(C)=O | inactive
CNC(=O)NC | inactive
CCN(CC)C(=O)C1CN2CCc3cc(OC)c(OC)cc3C2CC1OC(C)=O (stereo not given) | inactive
C[C@H]1O[C@H](O[C@H]2[C@H](O)[C@@H](O)[C@@H](O[C@H]3[C@H](O)[C@@H](O)[C@H](O)O[C@@H]3CO)O[C@@H]2CO)[C@H](O)[C@@H](O)[C@@H]1N[C@H]1C=C(CO)[C@@H](O)[C@H](O)[C@H]1O | inactive
O=C(c1ccc2c(c1)C(=O)OC2=O)c1ccc2c(c1)C(=O)OC2=O | inactive
Nc1cc(C(=O)O)ccc1Cl | inactive
CCN(Cc1cccc(S(=O)(=O)O)c1)c1ccccc1 | inactive
C=CCOc1cc(Cl)ccc1C(=O)NCCN(CC)CC | inactive
C=C(C)[C@@H]1CC[C@@H](C)C[C@@H]1O | inactive
Cc1nc2ccccc2c(=O)o1 | inactive
Nc1cc(Cl)cc(S(=O)(=O)O)c1O | inactive
CCC(CO)CO | inactive
O=c1cc(O)c(Cl)c[nH]1 | inactive
NS(=O)(=O)c1cc2c(cc1Cl)NC(C(Cl)Cl)NS2(=O)=O (stereo not given) | inactive
CCCCCCCC/C=C\CCCCCCCC(=O)OC[C@@H](O)[C@H]1OC[C@H](O)[C@H]1O | inactive
